# The entries come from a sample that favours hits as a whole.
# Cycloheximide cs: Cycloheximide Counterscreen for Small Molecule Inhibitors of Shiga Toxin; cell reporter, cycloheximide protein synthesis inhibition counterscreen; max response, %; 300,000 tested, 12% active; AID 2314, 2010; in the data active = max response mostly above about 13%, no sharp cut-off; inactive = mostly below about 14%; also: read at 38.3 µM for the half of the compounds with a filed dose; 0% is about no effect
# LmPK inhibitor: qHTS Assay for Inhibitors of Leishmania Mexicana Pyruvate Kinase (LmPK); Q27686; purified LmPK, Kinase-Glo ATP luminescence, 1 h; Potency, µM (top dose mostly 57.5 µM), without a hit: top-dose activity change, negative = inhibition, most hits filed as inhibitors; 290,000 tested, 0.37% active; also: potency is read from the fitted curve at half-maximal effect; % is scaled to controls: 0 for no effect and ±100 for the full control effect
# Target sequence (Q27686 whole entry, looked up): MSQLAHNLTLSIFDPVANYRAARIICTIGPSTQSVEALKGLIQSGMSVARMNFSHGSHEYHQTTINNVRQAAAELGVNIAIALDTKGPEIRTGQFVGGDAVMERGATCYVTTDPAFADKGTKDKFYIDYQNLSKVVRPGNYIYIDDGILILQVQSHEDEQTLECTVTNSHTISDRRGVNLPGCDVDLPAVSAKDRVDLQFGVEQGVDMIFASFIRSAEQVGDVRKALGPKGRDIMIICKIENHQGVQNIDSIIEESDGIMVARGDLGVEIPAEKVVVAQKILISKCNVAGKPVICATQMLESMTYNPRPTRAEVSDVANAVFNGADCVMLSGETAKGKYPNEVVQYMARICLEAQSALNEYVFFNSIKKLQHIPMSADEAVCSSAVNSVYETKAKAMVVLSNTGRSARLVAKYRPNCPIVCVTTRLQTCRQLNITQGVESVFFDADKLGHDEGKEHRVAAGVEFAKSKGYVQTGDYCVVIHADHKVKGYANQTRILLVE
#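 ATP generated from ADP (0.1 mM) and PEP (0.5 mM) by 0.1 nM LmPK over 1 h at room temperature (pH 7.2 imidazole buffer) was detected by coupled luciferase luminescence. Values were normalized to uninhibited and no-enzyme wells.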
# Sm TGR inh: qHTS Assay for the Inhibitors of Schistosoma Mansoni Peroxiredoxins; Schistosoma mansoni thioredoxin glutathione reductase (TGR), Q962Y6; purified TGR, DTNB reduction, TNB absorbance 405 nm; Potency, µM (top dose mostly 114 µM), without a hit: top-dose activity change, negative = inhibition, most hits filed as inhibitors; 360,000 tested, 3% active; AID 485364, 2010; also: potency is read from the fitted curve at half-maximal effect; % is scaled to controls: 0 for no effect and ±100 for the full control effect; nearly all actives have a fitted effect of over 60% in size
#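 TGR 20 nM + NADPH 100 uM (dispensed conc.), cpd preinc 15 min RT; start with NADPH (500 uM addition) then DTNB (15 mM addition). Kinetic TNB absorbance, 405 nm filter. Four-parameter Hill fit across titration.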
# Shiga toxin inh: A qHTS for Small Molecule Inhibitors of Shiga Toxin; Vero cells, Shiga toxin protein synthesis inhibition reporter; 290,000 tested, 9.2% active; inhibition, % at 38.7 µM; in the data active = inhibition mostly above about 28%, no sharp cut-off; inactive = mostly below about 43%; also: 0% is about no effect
# TbPYK inhibitor: qHTS of Trypanosoma Brucei Inhibitors; 410,000 tested, 0.12% active; pyruvate kinase (Trypanosoma brucei), Q57TT1; AID 624173, 2012; Potency, µM (titrated, usually from 76.8 µM), without a hit: top-dose activity, negative = inhibition, most hits filed as inhibitors; TbPYK enzyme, Kinase-Glo Plus ATP luminescence, 45 min; also: potency is read from the fitted curve at half-maximal effect; % is scaled to controls: 0 for no effect and ±100 for the full control effect; nearly all actives have a fitted effect of over 50% in size
#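 Assay buffer: 50 mM TEA pH 7.2, 100 mM KCl, 10 mM MgCl2, 0.05% BSA, 0.01% Tween-20. Pyruvate kinase from T. brucei plus substrate met compound, then ADP (130 uM final). Luminescence was read post 45 min RT.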
# FBPA Giardia inh: qHTS Assay for Inhibitors of Fructose-1,6-bisphosphate Aldolase from Giardia Lamblia; A8B2U2; purified Giardia FBPA; AID 2451, 2010; Potency, µM (doses to about 59.6 µM), inactives show top-dose activity, negative = inhibition, actives largely listed as inhibitors; 290,000 tested, 0.71% active; also: potency is read from the fitted curve at half-maximal effect; % is scaled to controls: 0 for no effect and ±100 for the full control effect; nearly all actives have a fitted effect of over 55% in size
#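 Giardia FBPA (40 nM reagent) was preincubated 10 min at RT with compound (up to 57.5 uM final), then substrate plus GAPDH/TPI/NAD/arsenate coupling system with diaphorase/resazurin was added; resorufin fluorescence (525/598 nm) was read after 20 min.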
# An asterisk follows results filed as active; ? = inconclusive; nt = no result shown; + = active, no number; [ ] = remark or other dose. Unless noted, calls follow the shape of the dose curve; as a rule, active = well fitted curve in the direction sought with a large enough effect; inconclusive = small, poorly fitted or top-dose-only effect, or another doubt; inactive = no such curve, though single readings can be large; an effect the other way counts as inactive or inconclusive.
SMILES,Cycloheximide cs,LmPK inhibitor,Sm TGR inh,Shiga toxin inh,TbPYK inhibitor,FBPA Giardia inh
COc1ccc(N(C=O)C(C(=O)Nc2c(C)cccc2C)c2ccccc2)cc1 (configuration not stated),nt,nt,nt,nt,3%,nt
Cc1ccc(C(=O)O/N=C(\N)c2ccccn2)c(Cl)c1,-11,?,-12%,nt,14µM*,9%
CC(C)C(C(=O)NCC1CCCO1)N(CC1CCCO1)C(=O)CNS(=O)(=O)c1ccccc1 (configuration not stated),-1,-4%,0%,26,-2%,1%
CCC(=O)c1cn(CC(=O)Nc2cc(C)ccc2C)c2ccccc12,1,22%,-55%,nt,2%,-1%
CCOC(=O)c1cccc(NC(=O)CCS(=O)(=O)c2ccc3c(c2)CCN3C(=O)CC)c1,nt,nt,-24%,nt,-20%,nt
O=C(/C=C/c1ccccc1)N1CCN(c2ccccn2)CC1,10,1%,8%,15,1%,3%
Cc1ccc(NC(=O)NC2=N/C(=C(/C#N)C(=O)N3CCCC3)c3ccccc32)cc1,20*,-5%,1%,58,-4%,19%
O=C(Nc1ccc(S(=O)(=O)NCCc2ccccc2)cc1)c1ccco1,10,1%,-6%,18,?,11%
CC(=O)c1cccc(NC(=O)C2C3C=CC(C3=C(c3ccccc3)c3ccccc3)C2C(=O)O)c1 (configuration not stated),11*,0%,-2%,47,6%,4%
Cc1ccccc1CSCC(=O)N1CCN(c2ccccc2)CC1,23*,2%,-9%,70*,0%,1%
O=C(Nc1nc(-c2ccccn2)cs1)C1CC1,32*,-8%,-1%,43*,-2%,16%
Cc1cccc(-c2nc(S(=O)(=O)c3ccccc3)c(N3CCOCC3)o2)c1,-9,-2%,45µM*,-3,-4%,nt
COc1cc(SC)ccc1C(=O)NC1CCCCC1,36*,-1%,10%,51,0%,?
O=C(N/N=C/c1ccc2c(c1)OCO2)c1ccc2ccccc2n1,26*,2%,-1%,81,3%,-12%
Cc1nc(NC(=O)C2CC3CCCC(C2)C3=O)sc1C (configuration not stated),47*,3%,8%,+,-7%,-4%
O=S(=O)(CCN1CCN(c2ccccc2O)CC1)c1cc(Cl)ccc1Cl,nt,nt,?,nt,-9%,nt
Cc1ccccc1OC1CCN(C(=O)c2cc(COc3ccccc3)on2)CC1,15,-21%,-9%,12,5%,nt
O=C(NCc1ccc(F)cc1)c1ccc(CS(=O)Cc2ccccc2Cl)o1 (configuration not stated),-3,-5%,?,16,4%,nt
COc1cc(OC)cc(C2=Nn3c(nnc3-c3cccc(OC)c3)SC2)c1,1,nt,nt,-2,nt,8%
Nc1cccc(C(=O)Nc2ccc(N)cc2Cl)c1,15,6%,0%,24,0%,-1%
Cc1ccc(NC(=O)CCSc2ccccc2)c(C)c1,24*,1%,nt,55*,nt,1%
O=C(c1cc2c(s1)CCCC2)N1CCN(c2ccccc2)CC1,24*,-1%,-2%,151*,0%,4%
CCCNC(=O)C1(C)CCN(Cc2cc(C(F)(F)F)ccc2Cl)C1 (configuration not stated),nt,nt,nt,nt,6%,nt
COc1ccc(C(=O)N/N=C/c2ccc(OC)c(COc3ccc(F)cc3)c2)cc1,19,-2%,-20%,13,-9%,0%
Cc1nn2c(-c3cccnc3)ccnc2c1-c1ccccc1,25*,5%,-5%,41*,2%,6%
SMILES,Cycloheximide cs,LmPK inhibitor,Sm TGR inh,Shiga toxin inh,TbPYK inhibitor,FBPA Giardia inh
CC(=O)c1cccc(NC(=O)CNC(=O)c2cc3ccccc3o2)c1,-7,-2%,-4%,-6,-3%,nt
Cc1ccc(N2C(=O)NC(=O)C3(Cc4ccccc4N4CCN(c5ccccc5)CC43)C2=O)cc1 (configuration not stated),8,17%,18µM*,32,-5%,-11%
CC1CCN(C(=O)c2cc3c(=O)n4ccccc4nc3s2)CC1,26,-5%,0%,83*,0%,-2%
O=C(ONC1=NCCCCC1)c1c(F)cccc1F,18*,-4%,5%,-3,-12%,8%
COc1ccc(CCC(=O)N/N=C(\C)c2ccc3c(c2)OCO3)cc1,1,0%,-4%,-12,-5%,nt
CC(Oc1cc2oc(=O)c3c(c2cc1Cl)CCC3)C(=O)NCc1ccccn1 (configuration not stated),-4,-5%,1%,-3,-5%,-9%
O=C1S/C(=C\c2ccc(N3CCOCC3)o2)C(=O)N1Cc1c(F)cccc1Cl,-2,1%,2.8µM*,-9,25µM*,?
Cc1ccc2c(=O)cc(C(=O)Nc3ccc(S(=O)(=O)Nc4onc(C)c4C)cc3)oc2c1C,nt,nt,0%,nt,-2%,nt
Clc1cccc(-c2nc(-c3ccccn3)no2)c1,16,10µM*,2%,16,-23%,0%
COc1cccc(C(=O)Nc2cccc(-c3ccccc3)c2)c1,42*,-8%,-3%,78*,2%,0%
COc1ccc(OCC(=O)N/N=C2\CCc3ccccc32)cc1,1,4%,-29%,13,-1%,0%
O=C(NCc1ccc(Cl)cc1)c1cccc2c1C(=O)N(CC1CCCO1)C2 (configuration not stated),-2,-4%,1%,-2,-5%,-5%
CCc1nc2c(OCCOc3ccc(F)cc3)cccn2c1N(C=O)Cc1ccc(OC)cc1,nt,nt,nt,nt,-3%,nt
O=C(COC(=O)C1=COCCO1)Nc1ccc2c(c1)OCO2,39*,13%,2%,154,0%,-14%
Cc1ccc(C(=O)Nc2c(-c3cccs3)nc3cc(C)ccn23)cc1,13,9%,-11%,16,-4%,-2%
O=C(CSc1nc2ccccc2[nH]1)NCc1ccccc1,36*,-2%,?,68*,1%,9%
O=[N+]([O-])c1c(NCCO)cc(N2CCCCC2)c2nonc12,-2,-3%,2%,28,0%,-12%
Nc1nc(Nc2ccc(Cl)cc2Cl)nc(C(F)(F)F)n1,43*,3%,-4%,65*,2%,-3%
Cc1ccc(-c2nsc(SCC(=O)Nc3ccc4c(c3)OCO4)n2)cc1,18*,2%,-5%,24*,-4%,1%
Cc1oc(-c2ccc(Cl)cc2)nc1CS(=O)CC(=O)N1CCC2(CC1)OCCO2 (configuration not stated),-2,1%,20µM*,-12,-3%,-5%
O=C(c1cccc(S(=O)(=O)Nc2ccc(F)cc2)c1)N1CCC1,nt,nt,1%,nt,1%,nt
C=CCOC(=O)/C(=C\c1cccc2ccccc12)NC(=O)c1ccccc1,36*,1%,9%,22,1%,-1%
CC(=O)CCS(=O)(=O)c1ccc(Oc2ccc(S(=O)(=O)CCC(C)=O)cc2)cc1,17*,3%,10µM*,23*,4%,8%
